For some of these results: Measured potencies and affinities stand elsewhere.
Columns and labels:
Set-up in all cases: scale not given: direction of the effect not stated beside the values
[1] = biological target: Protein translocase subunit SecA (Escherichia coli (strain K12)) (UniProt P10408); assay: Assay to Identify E. coli SecA ATPase Inhibitors; format: functional; details: 30 µM
[2] = biological target: T1, Ubiquitin-activating enzyme e1, putative (Leishmania donovani (strain BPK282A1)) (UniProt E9BSI1); assay: Leishmania donovani Ubiquitin Activating Enzyme (LdE1); format: functional; details: 30 µM
T1 sequence (whole entry): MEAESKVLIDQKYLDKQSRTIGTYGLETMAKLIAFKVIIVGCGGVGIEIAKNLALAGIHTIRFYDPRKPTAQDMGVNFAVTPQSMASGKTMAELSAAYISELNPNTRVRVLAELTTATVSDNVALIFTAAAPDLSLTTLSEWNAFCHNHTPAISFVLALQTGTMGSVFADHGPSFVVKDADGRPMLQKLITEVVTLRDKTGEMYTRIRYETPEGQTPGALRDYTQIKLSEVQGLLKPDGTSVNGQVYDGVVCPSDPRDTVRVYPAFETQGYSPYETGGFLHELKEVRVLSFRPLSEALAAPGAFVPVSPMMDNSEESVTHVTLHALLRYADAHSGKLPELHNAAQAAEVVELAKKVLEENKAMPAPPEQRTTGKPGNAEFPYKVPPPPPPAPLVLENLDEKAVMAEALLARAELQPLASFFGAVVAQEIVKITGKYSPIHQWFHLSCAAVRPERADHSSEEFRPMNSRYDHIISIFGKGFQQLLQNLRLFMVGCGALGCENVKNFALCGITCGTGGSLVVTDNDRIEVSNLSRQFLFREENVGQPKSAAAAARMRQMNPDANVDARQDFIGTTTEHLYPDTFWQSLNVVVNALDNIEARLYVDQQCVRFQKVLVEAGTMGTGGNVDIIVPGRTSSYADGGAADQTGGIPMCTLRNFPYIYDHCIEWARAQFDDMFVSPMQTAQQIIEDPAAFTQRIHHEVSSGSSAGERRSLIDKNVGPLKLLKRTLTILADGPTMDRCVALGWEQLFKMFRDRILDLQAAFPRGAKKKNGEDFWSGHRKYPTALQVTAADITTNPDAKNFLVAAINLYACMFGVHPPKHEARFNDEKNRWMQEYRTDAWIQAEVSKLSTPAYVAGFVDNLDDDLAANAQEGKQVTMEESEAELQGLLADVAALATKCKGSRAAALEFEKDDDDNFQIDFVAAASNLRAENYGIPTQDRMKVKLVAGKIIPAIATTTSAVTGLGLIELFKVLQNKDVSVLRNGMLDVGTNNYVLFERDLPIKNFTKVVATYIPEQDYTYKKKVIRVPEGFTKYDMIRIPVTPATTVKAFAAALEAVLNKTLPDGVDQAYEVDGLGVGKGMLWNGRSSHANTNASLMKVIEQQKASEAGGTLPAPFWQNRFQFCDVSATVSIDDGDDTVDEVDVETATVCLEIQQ

[3] = biological target: T2, Aspartate--tRNA(Asp/Asn) ligase (Mycobacterium tuberculosis (strain ATCC 25618 / H37Rv)) (UniProt P9WFW3); assay: Assay for Asp RNA synthetase-1 from Mycobacterium tuberculosis; format: functional; details: 30 µM; also: in the data most compounds retested in dose-response had high values
T2 sequence (whole entry): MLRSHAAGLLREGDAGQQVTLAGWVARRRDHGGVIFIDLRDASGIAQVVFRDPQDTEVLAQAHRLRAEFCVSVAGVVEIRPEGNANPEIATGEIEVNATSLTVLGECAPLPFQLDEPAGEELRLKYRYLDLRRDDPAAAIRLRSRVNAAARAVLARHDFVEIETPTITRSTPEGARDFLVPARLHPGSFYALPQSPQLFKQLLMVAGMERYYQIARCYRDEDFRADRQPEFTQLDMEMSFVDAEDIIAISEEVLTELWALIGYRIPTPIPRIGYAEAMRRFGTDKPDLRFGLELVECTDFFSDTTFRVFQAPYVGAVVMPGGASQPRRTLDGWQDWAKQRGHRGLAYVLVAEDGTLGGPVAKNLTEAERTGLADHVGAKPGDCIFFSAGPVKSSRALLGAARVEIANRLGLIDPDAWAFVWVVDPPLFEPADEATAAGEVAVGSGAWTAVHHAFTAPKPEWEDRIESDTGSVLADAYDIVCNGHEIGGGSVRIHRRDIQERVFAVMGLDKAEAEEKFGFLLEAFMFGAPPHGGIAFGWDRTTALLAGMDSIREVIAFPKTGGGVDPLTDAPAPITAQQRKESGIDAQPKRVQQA

[4] = biological target: AMP-activated protein kinase, AMPK (Homo sapiens) (UniProt P54646+O43741+P54619+Q9UGJ0+Q9Y478+Q13131+Q9UGI9); assay: AMP-dependent Kinase enzyme assay. An in vitro enzyme assay that detects ADP turnover that is directly proportional to AMPK activity. This uses naive AMPK that is activated during the assay with MK-8722; format: functional; details: 30 µM
[5] = biological target: Sialic acid-binding Ig-like lectin 9 (Homo sapiens) (UniProt Q9Y336); assay: Hs-Siglec9 ALPHAscreen SOP 20170721; details: 10 µM
Trypanosoma cruzi = assay: Trypanosoma cruzi phosphomannomutase and mannose-1-phosphate guanylyltransferase assay; format: functional; details: 10 µM
[6] = biological target: T3, Arginase-2, mitochondrial (Homo sapiens) (UniProt P78540); assay: in vitro enzyme assay to detect the production of urea directly proportional to the activity of Arginase II; format: functional; details: 33.3 µM; also: in the data most compounds retested in dose-response had high values
T3 sequence (whole entry): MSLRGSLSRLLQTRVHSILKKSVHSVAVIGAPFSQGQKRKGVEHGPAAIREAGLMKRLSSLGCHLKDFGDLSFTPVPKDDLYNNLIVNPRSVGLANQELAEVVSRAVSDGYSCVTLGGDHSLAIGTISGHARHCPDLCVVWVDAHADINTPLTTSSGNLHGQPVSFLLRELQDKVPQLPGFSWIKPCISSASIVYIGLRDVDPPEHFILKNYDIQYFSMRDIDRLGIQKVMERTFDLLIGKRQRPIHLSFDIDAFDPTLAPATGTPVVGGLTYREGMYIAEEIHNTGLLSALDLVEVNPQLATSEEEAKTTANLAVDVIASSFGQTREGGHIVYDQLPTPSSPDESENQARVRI

[7] = biological target: T4, Proteasome subunit beta (Trypanosoma cruzi) (UniProt O96673); assay: Trypanosoma cruzi proteasome chymotrypsin-like activity (TcProtChymo) assay.; also: in the data most compounds retested in dose-response had high values; format: functional; details: 9.37 µM
T4 sequence (whole entry): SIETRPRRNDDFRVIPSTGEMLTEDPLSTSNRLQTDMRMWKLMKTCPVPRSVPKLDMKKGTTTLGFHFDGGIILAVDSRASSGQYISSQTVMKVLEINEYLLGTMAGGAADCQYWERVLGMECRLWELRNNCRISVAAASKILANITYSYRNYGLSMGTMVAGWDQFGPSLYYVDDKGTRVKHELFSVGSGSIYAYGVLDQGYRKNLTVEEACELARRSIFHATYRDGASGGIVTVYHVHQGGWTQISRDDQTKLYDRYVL

Homo sapiens = organism: Homo sapiens; assay: To identify inhibition of the IFN signalling (Jak-Stat) pathway via expression of an eGFP reporter gene under the control of an IFN-stimulated response element (ISRE) containing MxA promoter.; format: functional; details: 30 µM
[8] = biological target: Shiga toxin 2 (Escherichia coli O157:H7) (UniProt P09385+P09386); assay: E. coli 0.157:H7 Shiga Toxin SOP - stx2 screening assay; format: functional; details: 30 µM
[9] = biological target: T5, Tyrosyl-tRNA synthetase, putative (Trypanosoma cruzi (strain CL Brener)) (UniProt Q4DSP6); assay: Trypanosoma cruzi tyrosyl tRNA synthetase (TcYRS) _High Tyrosine SOP; format: functional; details: 30 µM; also: in the data most compounds retested in dose-response had high values
T5 sequence (whole entry): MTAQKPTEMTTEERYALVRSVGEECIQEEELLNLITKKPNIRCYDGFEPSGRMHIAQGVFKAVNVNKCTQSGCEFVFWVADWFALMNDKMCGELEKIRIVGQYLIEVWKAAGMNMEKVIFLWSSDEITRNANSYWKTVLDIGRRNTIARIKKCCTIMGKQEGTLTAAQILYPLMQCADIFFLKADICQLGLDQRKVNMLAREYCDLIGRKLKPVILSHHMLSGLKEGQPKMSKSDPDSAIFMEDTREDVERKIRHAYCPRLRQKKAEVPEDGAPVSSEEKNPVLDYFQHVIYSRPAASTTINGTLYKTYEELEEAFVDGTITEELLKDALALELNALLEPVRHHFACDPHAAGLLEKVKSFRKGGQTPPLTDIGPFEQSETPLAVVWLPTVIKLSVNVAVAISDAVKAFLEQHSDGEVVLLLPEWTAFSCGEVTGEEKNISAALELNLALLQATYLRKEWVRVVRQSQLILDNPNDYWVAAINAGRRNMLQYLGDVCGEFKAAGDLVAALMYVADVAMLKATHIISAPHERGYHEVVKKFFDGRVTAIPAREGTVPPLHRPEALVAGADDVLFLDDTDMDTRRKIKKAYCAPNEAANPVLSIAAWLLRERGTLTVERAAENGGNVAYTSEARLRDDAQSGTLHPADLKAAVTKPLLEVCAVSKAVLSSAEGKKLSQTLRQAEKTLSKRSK

[10] = biological target: T5, Tyrosyl-tRNA synthetase, putative (Trypanosoma cruzi (strain CL Brener)); assay: Trypanosoma cruzi tyrosyl tRNA synthetase (TcYRS) SOP; format: functional; details: 30 µM
[11] = biological target: Chromo domain-containing protein 1 (Saccharomyces cerevisiae (strain ATCC 204508 / S288c) (Baker's yeast)) (UniProt P32657); assay: ScCHD-1 Enzyme Inhibition Assay; format: functional; details: 30 µM; also: in the data most compounds retested in dose-response had high values
Chain of Chromo domain-containing protein 1 (Saccharomyces cerevisiae (strain ATCC 204508 / S288c) (Baker's yeast)) (P32657 whole entry, the tested form may be a part): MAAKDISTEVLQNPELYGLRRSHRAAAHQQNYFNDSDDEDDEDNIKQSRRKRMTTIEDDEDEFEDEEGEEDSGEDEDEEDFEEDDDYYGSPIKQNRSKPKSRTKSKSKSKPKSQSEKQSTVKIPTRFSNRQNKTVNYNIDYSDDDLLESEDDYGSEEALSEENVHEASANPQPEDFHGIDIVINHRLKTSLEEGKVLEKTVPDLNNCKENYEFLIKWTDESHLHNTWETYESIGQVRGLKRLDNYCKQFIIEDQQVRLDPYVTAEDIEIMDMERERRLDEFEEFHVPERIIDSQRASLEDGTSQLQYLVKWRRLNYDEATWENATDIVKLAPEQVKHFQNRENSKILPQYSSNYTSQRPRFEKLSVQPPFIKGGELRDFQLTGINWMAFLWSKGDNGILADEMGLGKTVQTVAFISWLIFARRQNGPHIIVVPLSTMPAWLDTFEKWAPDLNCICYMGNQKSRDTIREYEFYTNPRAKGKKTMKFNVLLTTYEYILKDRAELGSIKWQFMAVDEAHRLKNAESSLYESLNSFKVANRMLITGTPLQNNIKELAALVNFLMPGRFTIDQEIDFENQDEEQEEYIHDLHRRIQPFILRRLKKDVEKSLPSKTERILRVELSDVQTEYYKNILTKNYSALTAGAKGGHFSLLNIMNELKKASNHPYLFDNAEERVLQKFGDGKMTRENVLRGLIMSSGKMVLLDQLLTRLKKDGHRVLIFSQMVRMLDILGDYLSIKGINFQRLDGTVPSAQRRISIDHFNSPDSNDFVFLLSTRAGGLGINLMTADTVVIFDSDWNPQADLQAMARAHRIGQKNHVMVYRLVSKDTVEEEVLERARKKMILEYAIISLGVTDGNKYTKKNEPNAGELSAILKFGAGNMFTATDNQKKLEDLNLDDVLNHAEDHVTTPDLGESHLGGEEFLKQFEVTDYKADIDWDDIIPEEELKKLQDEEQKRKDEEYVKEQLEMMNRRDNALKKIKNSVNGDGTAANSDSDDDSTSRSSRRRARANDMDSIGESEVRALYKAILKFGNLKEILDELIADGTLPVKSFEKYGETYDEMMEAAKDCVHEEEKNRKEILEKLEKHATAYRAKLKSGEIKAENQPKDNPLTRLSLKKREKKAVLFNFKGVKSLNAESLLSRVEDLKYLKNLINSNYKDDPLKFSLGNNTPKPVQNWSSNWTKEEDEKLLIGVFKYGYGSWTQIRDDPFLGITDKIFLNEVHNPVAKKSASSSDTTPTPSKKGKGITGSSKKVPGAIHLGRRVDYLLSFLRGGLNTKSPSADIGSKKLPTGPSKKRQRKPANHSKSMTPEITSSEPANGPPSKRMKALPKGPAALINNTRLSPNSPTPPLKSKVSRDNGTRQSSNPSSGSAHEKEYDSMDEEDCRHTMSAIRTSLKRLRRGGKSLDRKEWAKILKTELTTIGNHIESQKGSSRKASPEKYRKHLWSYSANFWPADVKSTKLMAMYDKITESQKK

Chain of Protein translocase subunit SecA (Escherichia coli (strain K12)) (P10408 whole entry): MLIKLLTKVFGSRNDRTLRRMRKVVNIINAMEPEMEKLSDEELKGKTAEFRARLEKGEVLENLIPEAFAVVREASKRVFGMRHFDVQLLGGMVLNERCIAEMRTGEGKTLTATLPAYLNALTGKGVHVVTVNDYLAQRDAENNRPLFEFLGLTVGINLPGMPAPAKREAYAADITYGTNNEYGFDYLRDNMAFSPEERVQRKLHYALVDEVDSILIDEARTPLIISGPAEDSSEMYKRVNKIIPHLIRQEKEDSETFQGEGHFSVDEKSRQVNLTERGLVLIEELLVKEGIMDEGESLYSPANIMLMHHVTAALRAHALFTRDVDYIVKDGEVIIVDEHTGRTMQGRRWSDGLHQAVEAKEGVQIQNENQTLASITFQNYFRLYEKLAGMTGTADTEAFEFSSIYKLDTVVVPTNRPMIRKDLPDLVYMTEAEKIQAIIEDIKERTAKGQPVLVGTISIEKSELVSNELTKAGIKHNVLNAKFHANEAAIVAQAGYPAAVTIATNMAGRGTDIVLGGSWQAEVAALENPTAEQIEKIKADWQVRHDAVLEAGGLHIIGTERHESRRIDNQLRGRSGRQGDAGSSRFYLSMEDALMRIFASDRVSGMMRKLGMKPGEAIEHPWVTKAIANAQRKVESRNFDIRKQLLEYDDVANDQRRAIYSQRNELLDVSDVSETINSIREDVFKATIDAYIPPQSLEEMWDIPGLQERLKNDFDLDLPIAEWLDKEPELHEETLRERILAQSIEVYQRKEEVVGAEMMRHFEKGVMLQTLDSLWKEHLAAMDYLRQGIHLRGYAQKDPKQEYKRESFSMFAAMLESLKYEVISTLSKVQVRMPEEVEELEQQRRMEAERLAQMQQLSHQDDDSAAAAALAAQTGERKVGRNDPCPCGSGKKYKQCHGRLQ
Chain of Sialic acid-binding Ig-like lectin 9 (Homo sapiens) (Q9Y336 whole entry): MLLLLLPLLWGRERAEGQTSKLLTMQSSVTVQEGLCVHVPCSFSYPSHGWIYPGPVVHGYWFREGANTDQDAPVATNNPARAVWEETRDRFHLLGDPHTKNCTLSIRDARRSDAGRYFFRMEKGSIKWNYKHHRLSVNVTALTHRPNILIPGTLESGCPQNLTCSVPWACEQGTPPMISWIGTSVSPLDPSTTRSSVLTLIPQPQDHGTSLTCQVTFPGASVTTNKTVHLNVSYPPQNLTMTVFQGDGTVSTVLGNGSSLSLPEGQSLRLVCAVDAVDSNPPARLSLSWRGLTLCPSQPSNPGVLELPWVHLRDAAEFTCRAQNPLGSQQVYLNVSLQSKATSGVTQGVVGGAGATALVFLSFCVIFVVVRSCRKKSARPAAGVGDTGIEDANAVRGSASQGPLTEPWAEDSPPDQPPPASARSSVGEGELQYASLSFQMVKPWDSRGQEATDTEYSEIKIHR

Compound | Percent Effect [1] [%] | Percent Effect [2] [%] | Percent Effect [3] [%] | Percent Effect [4] [%] | Percent Effect [5] [%] | Percent Effect (Trypanosoma cruzi) [%] | Percent Effect [6] [%] | Percent Effect [7] [%] | Percent Effect (Homo sapiens) [%] | Percent Effect [8] [%] | Percent Effect [9] [%] | Percent Effect [10] [%] | Percent Effect [11] [%]
O=C(c1cnn2c1OCCC2)N1CCC2(CC1)OCCO2 | -0.752 | 2.6 | -2.99 | 3.51 | 6.26 | -6.02 | -1.94 | 7.49 | 14.6 | 4.26 | 6.35 | 11.5 | -7.54
c1ccc(CN2C[C@@H]3CCCO[C@@H]3[C@H](Nc3ccccn3)C2)nc1 | -6.38 | 5.41 | 3.79 | -2.17 | 3.76 | 0.88 | 3.23 | 8.15 | -12.7 | 8.28 | 6.45 | 16.1 | -2.77
CN1C(=O)C2(CCN(CCO)C2)c2ccccc21 (stereo unspecified) | -3.9 | 10.8 | -3.9 | 5.24 | -5.82 | -4.01 | 0.319 | 24.9 | -2.44 | -6.34 | 1.08 | 12.8 | -1.83
Cc1ccc(N2CCO[C@H]3CN(Cc4cnn(C)c4)C[C@H]32)nn1 | -2.13 | -2.7 | -2.15 | 0.154 | -4.13 | -6.55 | 4.78 | 18.4 | 0.179 | -2.36 | 6.49 | 10.3 | 2.29
Cc1nc(C2(NCC(=O)NC(=O)NCc3cccs3)CCCCC2)no1 | -4.13 | 15.8 | -4.16 | -2.76 | -3.65 | 2.82 | -3.55 | -0.479 | 7.32 | 5.13 | 2.13 | 15.6 | -4.77
O=C1[C@H]2CN(CC3CC3)C[C@H]2CN1c1ccsc1 | -6.19 | -2.7 | 1.21 | 4.91 | -3.17 | -2.44 | -1.59 | 6.27 | -11.2 | -5.46 | 3.24 | 0 | 5.84
O=C(c1cc(-n2cnnn2)ccc1Cl)N1CCC2(CC1)OCCO2 | -3.84 | 5.26 | 0.24 | 3.99 | 7.5 | -3.21 | -3.55 | 8.53 | 7.36 | -4.29 | 3.19 | 5.2 | -4.14

From ChEMBL document CHEMBL3988442, “University of Dundee, Small-Polar-MMV Screening Library” (2021)
